{
  "source": "the supplement of paper PMC12819154",
  "about": "“High-throughput peptide-centric local stability assay extends protein–ligand identification to membrane proteins, tissues and bacteria” (Nature Structural & Molecular Biology, 2025);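 further: lysate desalted by size exclusion to strip endogenous ATP, peptide intensities built from DIA-NN precursor signals, and peptides missing any value discarded before comparison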",
  "data": [
    {"compound": "Nc1ncnc2c1ncn2[C@@H]1O[C@H](COP(=O)(O)OP(=O)(O)OP(=O)(O)O)[C@@H](O)[C@H]1O [adenosine 5'-triphosphate]", "assay": "log2 fold change of tryptic peptide abundance, ligand vs vehicle (limited proteolysis) (log2 ratio); higher = more trypsin-susceptible (destabilized)", "details": "ligand concentration: 5 mM; sample: E. coli desalted lysate; replicate design: treated before aliquoting", "description": "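HT-PELSA: desalted E. coli K-12 BW25113 lysate (with 12 mM MgCl2) incubated with 5 mM ATP (pH 7) or water for 30 min at 25 C, then a 4 min trypsin pulse at 22 C. Peptides were quantified by DIA-MS (4 replicates). Value is the peptide log2 fold change (treated/control); negative = stabilized. Scale: negative = ligand-stabilized region.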", "values": [
      {"target": "UniProt P46837 (peptide sequence: AEDEAINVFAR, peptide start residue: 303)", "log2 fold change": 0.79},
      {"target": "UniProt P07821 (peptide sequence: TLLHPLSLTFPAGK, peptide start residue: 25)", "log2 fold change": -1.16},
      {"target": "UniProt P37648 (peptide sequence: DKGLPEEEFNALVAQK, peptide start residue: 363)", "log2 fold change": 0.498},
      {"target": "UniProt P25437 (peptide sequence: SQLPGMVEDAMK, peptide start residue: 321)", "log2 fold change": -0.846},
      {"target": "UniProt P37647 (peptide sequence: LTGGSAEDAAK, peptide start residue: 275)", "log2 fold change": -1.34},
      {"target": "UniProt P37675 (peptide sequence: IVDLPMKLVGHK, peptide start residue: 78)", "log2 fold change": 0.735},
      {"target": "UniProt P31470 (peptide sequence: EGEGVTITNLR, peptide start residue: 74)", "log2 fold change": -0.324},
      {"target": "UniProt P31142 (peptide sequence: GHIPGALNVPWTELVR, peptide start residue: 194)", "log2 fold change": -0.763},
      {"target": "UniProt P37624 (peptide sequence: LFHIPEAEIPAR, peptide start residue: 376)", "log2 fold change": -1.74},
      {"target": "UniProt P0A9U1 (peptide sequence: LIASGTPDDLK, peptide start residue: 537)", "log2 fold change": -0.834},
      {"target": "UniProt P30176 (peptide sequence: LVEHTENDAYWGDGGHGK, peptide start residue: 123)", "log2 fold change": -0.814},
      {"target": "UniProt P16676 (peptide sequence: LYNGDER, peptide start residue: 345)", "log2 fold change": 0.414},
      {"target": "UniProt P08373 (peptide sequence: VNGNAGSFFKNPVVSAETAK, peptide start residue: 223)", "log2 fold change": 0.267},
      {"target": "UniProt P75785 (peptide sequence: SLGLTLNR, peptide start residue: 266)", "log2 fold change": -0.884},
      {"target": "UniProt P31665 (peptide sequence: QEVSQEFAQR, peptide start residue: 262)", "log2 fold change": -0.678},
      {"target": "UniProt P61517 (peptide sequence: DLDVTATNR, peptide start residue: 190)", "log2 fold change": 0.547},
      {"target": "UniProt P69829 (peptide sequence: EKMGSTGIGNGIAIPHGKLEEDTLR, peptide start residue: 58)", "log2 fold change": 0.37},
      {"target": "UniProt P77522 (peptide sequence: IMPTATNAR, peptide start residue: 392)", "log2 fold change": 1.07},
      {"target": "UniProt P0AFU4 (peptide sequence: LMTASWPGNVR, peptide start residue: 344)", "log2 fold change": -1.31},
      {"target": "UniProt P30015 (peptide sequence: TGDTPAQER, peptide start residue: 132)", "log2 fold change": -2.26},
      {"target": "UniProt P09152 (peptide sequence: GHEFMLK, peptide start residue: 724)", "log2 fold change": 0.491},
      {"target": "UniProt P09323 (peptide sequence: AIDACITR, peptide start residue: 408)", "log2 fold change": 0.593},
      {"target": "UniProt P75736 (peptide sequence: SFVDGEWR, peptide start residue: 165)", "log2 fold change": -1.28},
      {"target": "UniProt P29013 (peptide sequence: SREEYLQSQVNMLWR, peptide start residue: 204)", "log2 fold change": -0.636},
      {"target": "UniProt P76256 (peptide sequence: DENGIWHGEETEAVLKPEIVHER, peptide start residue: 130)", "log2 fold change": -0.588},
      {"target": "UniProt P24232 (peptide sequence: MFTHNPELKEIFNMSNQR, peptide start residue: 32)", "log2 fold change": -1.5},
      {"target": "UniProt P39208 (peptide sequence: RAGHFMPVALLK, peptide start residue: 119)", "log2 fold change": -1.52},
      {"target": "UniProt P0AEC3 (peptide sequence: FTQQGQVTVR, peptide start residue: 413)", "log2 fold change": -2.53},
      {"target": "UniProt P33371 (peptide sequence: ICPELQNASR, peptide start residue: 49)", "log2 fold change": 0.883},
      {"target": "UniProt P76268 (peptide sequence: ALQNVDLIR, peptide start residue: 83)", "log2 fold change": 0.371},
      {"target": "UniProt P36879 (peptide sequence: TYPGGVQALR, peptide start residue: 13)", "log2 fold change": -3.15},
      {"target": "UniProt P76010 (peptide sequence: FLNVSPTVER, peptide start residue: 213)", "log2 fold change": -1.34},
      {"target": "UniProt P38051 (peptide sequence: QAQQLGEWLMADDKNQR, peptide start residue: 267)", "log2 fold change": -0.448},
      {"target": "UniProt P33343 (peptide sequence: LSLITNDKITGNDK, peptide start residue: 95)", "log2 fold change": -0.561},
      {"target": "UniProt P33594 (peptide sequence: VLQNAVLPAFPVRR, peptide start residue: 249)", "log2 fold change": 0.401},
      {"target": "UniProt P02919 (peptide sequence: SIGSLAK, peptide start residue: 507)", "log2 fold change": 0.413},
      {"target": "UniProt P75957 (peptide sequence: KKPAEINSR, peptide start residue: 117)", "log2 fold change": -1.5},
      {"target": "UniProt P14377 (peptide sequence: LVALGHLAAGVAHEIR, peptide start residue: 242)", "log2 fold change": 1.01},
      {"target": "UniProt P0ADP0 (peptide sequence: EALTFVQNYHPALR, peptide start residue: 34)", "log2 fold change": 0.493},
      {"target": "UniProt P13857 (peptide sequence: TVQGNVMLHQR, peptide start residue: 54)", "log2 fold change": -0.406}
    ]}
  ]
}
